Measurements reported in PubChem BioAssay (NCI).
Compounds without any hit were thinned out: in the full panel of roughly 83,000, 20% have a hit.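 For each line, cells grew in 96-well plates with the test compound present at a single concentration for 48 hours.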 The source made the active and inactive calls. Rule for the calls: active = growth percent below 10; inactive = the rest.

Experiments:
Assay in all cases: NCI-60 one-dose screen, 48 h (100 = growth as untreated, 0 = no growth, -100 = all killed)
Conditions in all cases: 10 µM unless noted
NCI-H23 lung = tested on: NCI-H23 lung
NCI-H226 lung = tested on: NCI-H226 lung
NCI-H322M lung = tested on: NCI-H322M lung
HOP-62 NSCLC = tested on: HOP-62 NSCLC
NCI-H460 lung = tested on: NCI-H460 lung
HOP-92 NSCLC = tested on: HOP-92 NSCLC
NCI-H522 lung = tested on: NCI-H522 lung
A549/ATCC NSCLC = tested on: A549/ATCC NSCLC
786-0 renal = tested on: 786-0 renal
COLO 205 colon = tested on: COLO 205 colon

Measured: growth

O=C(COc1cccc(/C=C2/Oc3ccccc3C2=O)c1)Nc1nccs1
active: HOP-92 NSCLC -51.4% | NCI-H522 lung -9.74%
inactive: NCI-H23 lung 61.6% | NCI-H226 lung 99.3% | NCI-H322M lung 95.7% | HOP-62 NSCLC 93.3% | NCI-H460 lung 103% | A549/ATCC NSCLC 88.2% | 786-0 renal 90.7% | COLO 205 colon 235%

O=C(CN1CCN(c2cc3c(cc2F)c(=O)c(C(=O)O)cn3C2CC2)CC1)Nc1nc(-c2ccccc2)cs1
inactive: NCI-H23 lung 86.4% | NCI-H226 lung 77.3% | NCI-H322M lung 102% | HOP-62 NSCLC 81.1% | NCI-H460 lung 73.3% | HOP-92 NSCLC 70.8% | NCI-H522 lung 75.5% | A549/ATCC NSCLC 65.2% | 786-0 renal 75.5% | COLO 205 colon 93.3%

COc1cnc2c(c1)C(=O)c1c-2n(CCCN2CCCC2)c(=O)c2cc([N+](=O)[O-])ccc12
inactive: HOP-92 NSCLC 16.4%
active: NCI-H23 lung -7.75% | NCI-H226 lung -79.4% | NCI-H322M lung -11.9% | HOP-62 NSCLC -16.8% | NCI-H460 lung -60.1% | NCI-H522 lung -31% | A549/ATCC NSCLC -44.8% | 786-0 renal -90.9% | COLO 205 colon 2.24%

Cn1c(=O)c2c(ncn2CC[N+](C)(C)C)n(C)c1=O
inactive: NCI-H23 lung 99.9% | NCI-H226 lung 93.2% | NCI-H322M lung 101% | HOP-62 NSCLC 92% | NCI-H460 lung 109% | HOP-92 NSCLC 110% | NCI-H522 lung 80.7% | A549/ATCC NSCLC 91.7% | 786-0 renal 108% | COLO 205 colon 103%

O=C(O)c1ccc2c(c1Sc1ccccc1)C(=O)c1ccccc1C2=O
inactive: NCI-H23 lung 91.1% | NCI-H226 lung 92.6% | NCI-H322M lung 82.2% | HOP-62 NSCLC 91.8% | NCI-H460 lung 100% | HOP-92 NSCLC 76.7% | NCI-H522 lung 120% | A549/ATCC NSCLC 96.8% | 786-0 renal 106% | COLO 205 colon 112%

CS(=O)(CCCCN=C=S)=NC(=O)c1c(F)c(F)c(F)c(F)c1F (stereo not given)
inactive: NCI-H23 lung 96.7% | NCI-H226 lung 99.6% | NCI-H322M lung 108% | HOP-62 NSCLC 111% | NCI-H460 lung 88.4% | HOP-92 NSCLC 107% | NCI-H522 lung 57% | A549/ATCC NSCLC 80.3% | 786-0 renal 89% | COLO 205 colon 89.4%

CC1=NNC(=O)C1C (stereo not given)
inactive: NCI-H23 lung 100% | NCI-H226 lung 93.5% | NCI-H322M lung 585% | HOP-62 NSCLC 87.4% | NCI-H460 lung 114% | HOP-92 NSCLC 102% | NCI-H522 lung 85.9% | A549/ATCC NSCLC 98.6% | 786-0 renal 103% | COLO 205 colon 110%
